SW480 rereplic = A quantitative high throughput screen for small molecules that induce DNA re-replication in SW480 colon adenocarcinoma cells. SW480 DNA re-replication, Hoechst DNA content imaging, 48 h. Potency, µM (series often up to 46.1 µM), usual class: activators. 1.8% of 340,000 active. AID 624297, 2012; further: nearly all actives have a fitted effect of over 55% in size
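Image-based read-out: total Hoechst fluorescence of nuclei (405 nm excitation, 500-530 nm emission), with hits raising the fraction of high-intensity nuclei. SW480 colon cells incubated 48 hr with compounds at 37 C.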
IL1B secr inh = qHTS for Inhibitors of Inflammasome Signaling: IL-1-beta AlphaLISA Primary Screen; THP-1 LPS/ATP IL-1B secretion, AlphaLISA, 16 h; active compounds read low; activity change, % at 57.5 µM; 4.7% of 360,000 active; AID 743279, 2014; in the data active means activity change below about -50%; inconclusive means mostly about -30% to -49%
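Secreted IL-1B measured by AlphaLISA bead assay after 16 h compound exposure of THP-1 cells; compounds (final up to 57.5 uM) added 1 h before LPS (250 ng/mL) and ATP (1.25 mM) stimulation; lower signal means less secretion.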
ATXN viability = Viability Counterscreen for Primary qHTS for Inhibitors of ATXN expression; S2 cells (HEK-293 line with an ATXN2-luciferase reporter) viability, CellTiter-Fluor protease fluorescence, 24 h; Potency, µM (series often up to 56.7 µM), usual class: cytotoxic; 0.49% of 400,000 active; AID 651635, 2014; further: nearly all actives have a fitted effect of over 40% in size
MCF10A rerep = A quantitative high throughput screen for small molecules that induce DNA re-replication in MCF 10a normal breast cells | MCF 10A DNA re-replication, Hoechst nuclear intensity, 48 h | 2.9% of 350,000 active | Potency, µM (doses to about 46.1 µM), actives largely listed as activators; further: nearly all actives have a fitted effect of over 50% in size
ATXN2 expr inh = Primary qHTS for Inhibitors of ATXN expression. 0.72% of 360,000 active. AID 1745845, 2022. HEK-293 ATXN2-luciferase reporter, luminescence, 24 h. Potency, µM (highest dose often 57 µM), usual class: inhibitors; further: nearly all actives have a fitted effect of over 55% in size
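qHTS (up to 57 uM final) was run with 24 h compound exposure of reporter cells at 37 °C. Each well was multiplexed: SteadyGlo luminescence measured ATXN2-luciferase expression after a fluorogenic Gly-Phe-AFC viability readout (25 uM final).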
PINK1 expr mod = A Quantitative High throughput Screen to Identify Chemical Modulators of PINK1 Expression. 0.2% of 410,000 active. PINK1 immunofluorescence, high-content cytometry, 24 h. Potency, µM (highest dose often 76.6 µM), actives largely listed as activators. AID 624263, 2012; active means well fitted activation curve with a large enough effect; inconclusive means small, poorly fitted or top-dose-only effect; cell line not stated here; further: nearly all actives have a fitted effect of over 65% in size
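Compound titrations (5 concentrations, 24 h) on a stable cell line; DMSO and CCCP controls. Endpoint: fixed-cell PINK1 immunofluorescence with mitochondrial, cell and nuclear markers, scanned by microplate cytometer.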
Hits are given with their value; n = inactive; u = inconclusive; x = no result given; [ ] = remark or other dose. Most compounds without a hit are left out; they make up all but 7.1% or so of the library. Unless noted, the call rests on the fitted dose curve; in most records, active means well fitted curve in the direction sought with a large enough effect; inconclusive means small, poorly fitted or top-dose-only effect, or another doubt; inactive means no such curve, though single readings can be large; an effect the other way counts as inactive or inconclusive.

SMILES	SW480 rereplic	IL1B secr inh	ATXN viability	MCF10A rerep	ATXN2 expr inh	PINK1 expr mod
CCN1CCN(Cc2c(O)ccc3c(C)c(-c4ccc(OC)cc4)c(=O)oc23)CC1	x	x	x	x	n	n
Cc1ccc(S(=O)(=O)N2C[C@H]3N(C(=O)OC(C)C)N(C(=O)OC(C)C)C[C@H](OC(=O)Nc4c(C)noc4C)[C@@]3(O)C2)cc1	x	-51	n	x	n	n
Cc1cccc(C(=O)N[C@H](C(=O)Nc2ncc(C)s2)C(C)C)c1	u	u	n	n	8.44µM	n
CCOC(=O)CSc1nc(C)cc(C)c1C#N	n	n	n	n	n	n
CCCCC1CCC(C(=O)N2CC(=O)Nc3ccc(Br)cc3C2c2ccc(F)cc2)CC1 (stereo unspecified)	x	x	n	x	n	n
COc1cc(OC)cc(-c2oc3cccnc3c2C#CCCO)c1	n	-64	n	n	n	n
CC(C)N(C(=O)[C@H]1C[C@H](CC(=O)NCC23CC4CC(CC(C4)C2)C3)C(=O)N2CCc3c([nH]c4cc(CCC(=O)N(C)C)ccc34)[C@]12C)C(C)C	n	n	25µM	u	u	n
COc1ccccc1C(=O)N[C@@H]1c2ccccc2C2(CCN(Cc3cnn(C)c3C)CC2)[C@H]1O	x	x	n	x	x	n
Cc1ccc(Cl)cc1-n1nnc(-c2nc(-c3ccc4c(c3)OCO4)no2)c1C	x	x	n	x	n	n
CC1(C)Cc2c(c(N3CCCC3)nc3sc4c(N5CCN(CCO)CC5)ncnc4c23)CO1	u	-61	u	n	n	x
COc1ccc(CN(CCC(c2ccc(F)cc2)C2CCOC(C)(C)C2)C(=O)c2ccco2)cc1 (stereo unspecified)	n	-103	n	23µM	n[11.3 µM]	n
CCc1cc2c(cc3c(=O)n(CC(=O)N4CCCCC4)nc(CC)n32)s1	x	x	x	x	x	n
COc1ccccc1-c1cn[nH]c1-c1ccc(OCc2ccc([N+](=O)[O-])cc2)cc1O	n	n	n	n	n	n
CCN(CC)c1nc(NC2CCN(C)CC2)c2cc(OC)c(OC)cc2n1	x	x	x	x	x	n
Cc1cc(C)cc(C(=O)NC(=S)Nc2ccc(-c3cc4ccccc4oc3=O)cc2)c1	n	n	u	n	6.31µM	n
CCN(CC)CCCN(C(=O)c1ccc(Br)cc1)c1nc(-c2ccc(OC)cc2)cs1	u	-81	n	u	u	n
C[C@H](CO)N1C[C@H](C)[C@@H](CN(C)S(=O)(=O)c2ccccc2)Oc2c(NC(=O)NC3CCCCC3)cccc2C1=O	n	-51	u	n	n	n
CCCCCCOC(=O)c1ccccc1NC(=O)/C=C/C(=O)O	n	-100	u	u	n	n
COCc1c(C(=O)N2CCCCC2c2cccnc2)cnn1-c1ncc2c(n1)-c1ccccc1CCC2 (stereo unspecified)	x	x	u	x	x	n
COc1cc(CNC2CCCCCCC2)cc(Cl)c1OC	u	-80	n	n	n	n
CCOCCCNC(=S)NCCCNc1nc2c(C)cc(C)cc2cc1C#N	n	n	n	n	n	n
CCN(CC)C(=O)c1ccc2nc3ccccc3nc2c1	5.17µM	n	n	u	n	n
CC(C)(C)n1nnnc1C(c1cc2cc3c(cc2[nH]c1=O)OCCO3)N1CCSCC1 (stereo unspecified)	n	-51.1	u	n	n	x
Nn1c(Cc2cccc3ccccc23)nnc1SCc1ccc(Cl)c(Cl)c1	u	-72	u	u	n	u
Cc1ccc2sc(N(CCCN(C)C)C(=O)c3ccc(S(=O)(=O)N(C)C4CCCCC4)cc3)nc2c1C	u	u	x	23µM	u	n
SMILES	SW480 rereplic	IL1B secr inh	ATXN viability	MCF10A rerep	ATXN2 expr inh	PINK1 expr mod
CC(C)Cn1c(=O)c2sccc2n2c(CCCC(=O)NCCc3ccc(Cl)cc3)nnc12	x	x	x	x	x	n
CCN1CCN(C(=O)C(C)Sc2nc3nc(C)cc(C)n3n2)CC1 (stereo unspecified)	n	-51	n	n	n	n
CC(=O)c1cc2c(cc1NS(=O)(=O)c1ccccc1)OCO2	n	n	n	n	n	n
COc1cccc2c1C(=O)c1c(O)c3c(c(O)c1C2=O)C[C@@](O)(C(=O)CO)C[C@@H]3O[C@H]1C[C@H](N)[C@H](O[C@@H]2CCCCO2)[C@H](C)O1	x	x	16µM	x	0.4µM	x
CN(C)c1ccc(C(=O)N2CCN(c3cc(C(F)(F)F)nc4ccccc34)CC2)cc1	n	-55	u	n	u	n
O=C(NCCN1C(=O)S/C(=C\c2cccc(Cl)c2Cl)C1=O)C1=COCCO1	u	n	u	2.59µM	n	n
Cc1cccc(N2C(=O)CSC23C(=O)N(Cc2cccc(C(F)(F)F)c2)c2ccccc23)c1 (stereo unspecified)	x	x	n	x	u	n
Cc1ccc(C2=NOC(C)(c3sc(-c4ccc(Cl)cc4)nc3C)C2)cc1 (stereo unspecified)	n[9.22 µM]	n	n	n	n	n
CCCC(=O)N1CCN(c2nnc(-c3ccccc3)c3ccccc23)CC1	n	-51	n	n	n	n
CCCCCCCCN1C(=O)[C@H](CC(=O)NCc2cccc(C(F)(F)F)c2)C[C@@]2(C(=O)OCC)CCCC=C12	x	-53	u	x	n	u
Cc1ccc(C)c2[nH]c(=O)c(C(c3nnnn3C(C)(C)C)N3CC=C(c4ccc(F)cc4)CC3)cc12 (stereo unspecified)	0.164µM	n	n	u	n	n
CC(C)n1ncc2c(C(=O)Nc3cccc(C#N)c3)cc(C3CC3)nc21	n	-57.6	u	23.1µM	u	u
COc1ccc2c(CNC3CCC(C)CC3)c(C(=O)O)n(Cc3ccc(F)cc3)c2c1 (stereo unspecified)	x	x	u	x	n	n
CCCCNC(=O)c1ccc2c(c1)N=C(CC)c1ccccc1S2	x	x	u	x	n	n
COc1cccc(NC(=O)N(Cc2c[nH]c3ccccc23)C2CCCCC2)c1	x	x	u	x	n	n
CCc1nc2ccc(C(=O)Nc3cc(-c4ccccc4)ccc3OC)cn2c1N(C=O)CCC(C)C	x	-60	n	x	u	n
Cn1c(-c2ccncc2)nc2cc(C(=O)N3CCCC3c3nccs3)cc(NC(=O)C3CCC3)c21 (stereo unspecified)	x	x	n	x	x	n
C1COCCNCCOCCOCCOCCN1	10.3µM	n	n	n	n	n
Cc1ccc(S(=O)(=O)c2nc(S(C)(=O)=O)sc2N2CCC(C)CC2)cc1	u	-83.7	n	u	n	n
O=C(c1cc(-c2ccccc2)on1)N1CCOc2ccc(CN3CCN(c4ccccn4)CC3)cc2C1	x	x	n	x	x	n
NS(=O)(=O)c1ccc(CCNC(=O)CN2CCC(Cc3ccccc3)CC2)cc1	n	n	n	n	n	n
CCC(=O)N1CCc2cc(S(=O)(=O)NC(Cc3ccccc3)C(=O)Nc3ccc(C)cc3)ccc21 (stereo unspecified)	x	x	u	x	n	n
Cc1nn(-c2cccc(Cl)c2)c2nc(-c3ccco3)cc(C(=O)O)c12	n	n	n	15µM	n	n
C#Cc1ccc([C@H]2C=C(C(=O)N3CCN(Cc4ccc5c(c4)OCO5)CC3)O[C@@H](OCc3ccc(CO)cc3)C2)cc1	u	n	n	25.9µM	n	n
CCOc1ccc(CN2CCN(c3ncnc4scc(-c5ccccc5)c34)CC2)cc1	n	n	n	n	n	n
